About 83,000 compounds went through this panel and 20% of them were active in at least one assay; those are over-represented in the sample as a whole.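 The test compound was applied at a single concentration to cells in 96-well plates for 48 hours, and percent growth was recorded.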 Calls of active or inactive are those of the source. Rule for the calls: active = growth percent below 10; inactive = the rest.
Each compound was assayed on HL-60(TB) leukemia (assay: NCI-60 one-dose screen, 48 h (100 = growth as untreated, 0 = no growth, -100 = all killed)). Conditions: 10 µM unless noted.
In the case of `COc1cc2c(=O)[nH]c3cc([N+](=O)[O-])ccc3c2cc1[N+](=O)[O-]`, the growth is reported as 71.1% (inactive).
In the case of `COC(=O)[C@H](C)NC(=O)[C@@H]1CCCN1C(=O)CNC(=O)[C@H](C)N`, the growth is reported as 104% (inactive).
For `CN1CCN(C(=O)c2ccc(NC(=O)c3cc4c(nn3)NCCN4Cc3cc(Cl)ccc3Cl)cc2)CC1`, the growth was 43% (inactive).
With `COc1cc2oc(-c3ccc(O)cc3)cc(=O)c2c(O)c1-c1c(OC)cc(O)c2c(=O)cc(-c3ccc(O)cc3)oc12` the growth was 0.122% (active).
`N=C(N)Sc1cccc[n+]1[O-]` was tested, and the growth was 27.8% (inactive).
With `C=C1C(=O)O[C@H]2[C@H]1CC/C(CNC(=O)/C=C/c1ccccc1F)=C\CC[C@@]1(C)O[C@@H]21` the growth was -31.9% (active).
In the case of `COc1ccc(-c2nc3sc(-c4ccccc4)c(-c4ccccc4)n3c2/C=C/c2ccc(F)cc2)cc1`, the growth is reported as 105% (inactive).
`CCCCCN(CCCCC)C(C)C(O)c1ccc2cc(Cl)c3ccccc3c2c1` (stereo not given) was tested, and the growth was 105% (inactive).
In the case of `CCCCCCNc1nc(N2CCOCC2)c2[nH]c(NCCCCCC)nc2n1`, the growth is reported as -54.8% (active).
`COc1ccccc1/C=C1\COc2ccc(O)c(O)c2C1=O` was tested, and the growth was -21.9% (active).
`CCOC(=O)/C(=C/CC/C(C)=C/CC/C(C)=C/CCc1ccoc1)CC(=O)N1CCCCC1` was tested, and the growth was -35.2% (active).
`C=CCOc1ccc(Cl)cc1Cl` was tested, and the growth was 20.5% (inactive).
`Cc1ccc(NC(=O)CCl)cc1Cl` was tested, and the growth was 106% (inactive).
`CC(C)(C)c1ccc(C(=O)Nc2sc3c(c2C(N)=O)CCC(=O)C3)cc1` was tested, and the growth was 3% (active).
For `C(=C\c1cn(-c2ccccc2)nc1-c1ccccc1)/c1nnc(-c2c[nH]c3ccccc23)o1`, the growth was 98.1% (inactive).
`O=C1/C(=C/c2ccc(OCCCOc3ccc(Cl)cc3)cc2)N=C2SCCCN12` was tested, and the growth was 93% (inactive).
In the case of `Cc1ccc(Sc2ccccc2N)cc1`, the growth is reported as 115% (inactive).
For `O=C1Nc2cc(Cl)ccc2Oc2cc(Oc3ccccc3)ccc21`, the growth was 38.6% (inactive).
In the case of `CCCCCCCCCCCCCCCC[N+]1(C)CCN(SN2CC[N+](C)(CCCCCCCCCCCCCCCC)CC2)CC1`, the growth is reported as 0.773% (active).
`Cc1ccc(-n2nc3c(c(C#N)c2=O)CC(c2ccccc2Cl)C([N+](=O)[O-])=C3O)cc1` (stereo not given) was tested, and the growth was 96% (inactive).
With `CN(C)CCN1C(=O)c2ccc3c4c(ccc(c24)C1=O)C(=O)N(CCN=C=S)C3=O` the growth was -51.1% (active).
In the case of `CC(=O)Oc1csc(N(C(C)=O)c2cccc(C(F)(F)F)c2)n1`, the growth is reported as 107% (inactive).
`COc1cccc(/C=C/C(=O)c2c(C)nc3ccccc3c2/C=C/c2ccc(C)cc2)c1OC` was tested, and the growth was 36% (inactive).
For `CC(C)(CCCN=C(N)Nc1ccc(Cl)cc1)c1ccc(F)cc1`, the growth was 93.4% (inactive).
`NC(CCl)=NCCC[C@H](N)C(=O)O` was tested, and the growth was 104% (inactive).
In the case of `O=C1c2ccccc2C(=O)c2c(N=Nc3[nH]c(=S)[nH]c3O)cccc21`, the growth is reported as -32.1% (active).
With `O=C(/C=C/c1cn(-c2ccccc2)nc1-c1ccc(Cl)cc1)c1ccc(F)cc1` the growth was 56.6% (inactive).
In the case of `CC/C=C\C/C=C\C[C@H](O)C/C=C1/C(=O)C=C[C@@H]1C/C=C\CCCC(=O)OC`, the growth is reported as -19.5% (active).
`CNCCCn1c2c(c3ccc([N+](=O)[O-])cc3c1=O)C(=O)c1cc(OC)cnc1-2` was tested, and the growth was -32.3% (active).
In the case of `COc1ccccc1/C=C1\Oc2cc(OCCN3CCC(Cc4ccccc4)CC3)ccc2C1=O`, the growth is reported as 97.1% (inactive).
With `CC(C)C[C@@H](NC(=O)[C@@H](Cc1ccccc1)NC(=O)c1cnccn1)B1O[C@H]2[C@H](O)[C@@H](C(=O)NCCCC[C@@H]3NC(=O)[C@@H](Cc4ccccc4)NC(=O)[C@H](CC(=O)O)NC(=O)CNC(=O)[C@H](CCCN=C(N)N)NC3=O)O[C@@H](CN)[C@H]2O1` the growth was -1.86% (active).
In the case of `COC(=O)c1nc(-c2ccccc2)oc1S(=O)(=O)NCC(c1ccc(Cl)cc1)N1CCOCC1` (stereo not given), the growth is reported as 4.12% (active).
With `O=C1/C(=C/c2ccc(Cl)c(Cl)c2)CN(C(=O)CCN2CCC(=NO)CC2)C/C1=C\c1ccc(Cl)c(Cl)c1` the growth was -16% (active).
For `COc1cc2c(=O)n(CCCN(C)C)c3c4cc[nH]c4ncc3c2cc1OC`, the growth was 75.3% (inactive).
For `COc1ccc(-c2nn(-c3ccc(NC(=O)Nc4ccc(Cl)c(Cl)c4)cc3)cc2-c2ccncc2)cc1Cl`, the growth was 5.24% (active).
In the case of `Oc1ccc(/C=C/c2ccccc2)cc1`, the growth is reported as 34.1% (inactive).
With `Cc1cn(C2CCCCC2)c(=O)[nH]c1=O` the growth was 96.7% (inactive).
With `O=[N+]([O-])c1cccc(-c2nc3sccn3c2-c2ccnc(NCCCNS(=O)(=O)c3cccc(F)c3)n2)c1` the growth was -21.5% (active).
In the case of `COc1cccc2c1C(=O)c1c(O)c3c(c(O)c1C2=O)C[C@@](O)(/C(C)=N/NC(=O)c1cccc([N+](=O)[O-])c1)C[C@@H]3OC1CC(N)C(O)C(C)O1` (stereo not given in full), the growth is reported as -45.1% (active).
In the case of `CCCCCCCC(=O)SCC/C=C/[C@@H]1CC(=O)NCc2cc(ccn2)C2=N[C@@](C)(CS2)C(=O)N[C@@H](C(C)C)C(=O)O1`, the growth is reported as 22.6% (inactive).

Reference: PubChem BioAssay (NCI)
